# Reference: ChEMBL document CHEMBL2218924, “A broad activity screen in support of a chemogenomic map for kinase signalling research and drug discovery” (Biochem J, 2013)
# Target: T1, Serine/threonine-protein kinase haspin (Homo sapiens) (UniProt Q8TF76)
# T1 sequence (whole entry): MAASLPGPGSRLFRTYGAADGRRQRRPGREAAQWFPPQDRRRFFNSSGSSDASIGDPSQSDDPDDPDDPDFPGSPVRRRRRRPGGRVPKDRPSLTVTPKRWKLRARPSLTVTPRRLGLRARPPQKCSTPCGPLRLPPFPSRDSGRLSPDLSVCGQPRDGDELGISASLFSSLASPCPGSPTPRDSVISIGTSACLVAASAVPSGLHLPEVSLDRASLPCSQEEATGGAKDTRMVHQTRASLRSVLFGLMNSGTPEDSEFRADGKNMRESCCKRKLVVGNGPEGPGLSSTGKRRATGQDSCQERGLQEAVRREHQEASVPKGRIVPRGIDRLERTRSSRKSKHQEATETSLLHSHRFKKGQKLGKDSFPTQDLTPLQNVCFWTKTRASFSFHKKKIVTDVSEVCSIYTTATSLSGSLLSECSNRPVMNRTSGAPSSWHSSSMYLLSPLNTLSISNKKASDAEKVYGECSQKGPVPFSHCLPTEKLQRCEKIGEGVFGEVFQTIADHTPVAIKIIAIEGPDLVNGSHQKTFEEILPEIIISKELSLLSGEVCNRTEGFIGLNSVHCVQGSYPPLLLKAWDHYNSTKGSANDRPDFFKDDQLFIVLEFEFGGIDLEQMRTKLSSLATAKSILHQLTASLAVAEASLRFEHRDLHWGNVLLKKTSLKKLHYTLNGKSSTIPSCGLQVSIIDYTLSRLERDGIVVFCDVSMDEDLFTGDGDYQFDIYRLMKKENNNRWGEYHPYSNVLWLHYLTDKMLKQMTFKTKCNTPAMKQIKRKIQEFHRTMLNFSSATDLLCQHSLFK
# Conditions: at 1 µM
row,SMILES,residual activity [%]
1,O=c1cc(N2CCNCC2)oc2c(-c3ccccc3)cccc12,83
2,CC(C)[C@H](CO)Nc1nc(Nc2cc(N)cc(Cl)c2)c2ncn(C(C)C)c2n1,57
3,O=C1NC(=O)c2c1c1c3ccccc3[nH]c1n1cncc21,8
4,Cc1cc(C)c(/C=C2\C(=O)Nc3ccccc32)[nH]1,100
5,CN(C)S(=O)(=O)c1ccc2c(c1)/C(=C/c1cc3c([nH]1)CCCC3)C(=O)N2,127
6,CC(C)(C)c1nc2c3ccc(F)cc3c3c(=O)[nH]ccc3c2[nH]1,74
7,Nc1ncnc2c1c(-c1ccc(Oc3ccccc3)cc1)cn2C1CCCC1,90
8,O=c1cc(N2CCOCC2)oc2c1ccc1ccccc12,74
9,NC(=O)c1cccc(-c2cc(Nc3ccc(OC(F)(F)F)cc3)ncn2)c1,84
10,Oc1cccc(-c2nc(N3CCOCC3)c3oc4ncccc4c3n2)c1,76
11,CC(C)c1nn(-c2c(Cl)cccc2Cl)c2nc(Cc3ccc(OCCO)cc3)[nH]c(=O)c12,97
12,O=C1C(Cl)=C(N2C(=O)CCC2=O)C(=O)c2ccccc21,96
13,O=S(=O)(c1cccc2cnccc12)N1CCCNCC1,60
14,N#C/C(=C1/Nc2ccccc2S1)c1ccnc(NCCc2cccnc2)n1,36
15,CC(C)(C)n1nc(Cc2cccc3ccccc23)c2c(N)ncnc21,79
16,c1ccc(-c2cnc(Nc3ccc(OCCN4CCCC4)cc3)s2)cc1,77
17,O=C(O)/C=C/c1cc(Br)c(Br)c(Br)c1Br,79
18,COc1ccc2c(c1)c(C1=C(c3c[nH]c4ccccc34)C(=O)NC1=O)cn2CCCN(C)C,98
19,CCN(CC)CCNC(=O)c1c(C)[nH]c(/C=C2\C(=O)Nc3ccc(Cl)cc32)c1C,43
20,CC(C)N(CCC(=O)c1ccc2ccccc2c1)Cc1ccccc1,81
21,O=C(c1cc2cc(O)ccc2[nH]1)c1cc2cc(O)ccc2[nH]1,39
22,COc1cc2nccc(Oc3ccc(NC(=S)NC(=O)c4ccccc4C)cc3)c2cc1OC,80
23,NC(=O)Nc1sc(-c2ccc(F)cc2)cc1C(N)=O,63
24,O=C(NC(NC(=S)Nc1ccc(F)c([N+](=O)[O-])c1)C(Cl)(Cl)Cl)C(c1ccccc1)c1ccccc1 (centres undefined),83
25,CCCCc1c(-c2ccc(OC)cc2)[nH]c2nccnc12,77
26,CCN1/C(=C/C(C)=O)Sc2ccc(OC)cc21,17
27,CCCC(=O)Oc1ccc2[nH]c(C(=O)c3cc4ccccc4[nH]3)cc2c1,106
28,O=C1Nc2ccc(Cl)cc2/C1=C/c1cc(Cl)c(O)c(Cl)c1,12
29,N#Cc1c(NC(=O)c2cccc3ccccc23)sc2c1CCCC2,82
